ALR inh: blocks human ALR sulfhydryl oxidase activity; P55789; purified ALR, DTT oxidation, H2O2 HRP-luminol luminescence; inhibition, % (concentration not given with the values); 290,000 tested, 3.8% active;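 active = mean replicate inhibition above about 79%, with every replicate also reaching it, limit read from the data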
SUMO HTRF inh: blocks human SUMOylation mediated by UBC9 | P63279 | HTRF SUMOylation assay, SAE1/SAE2 + UBC9, in vitro | inhibition, % at 35 µM | 290,000 tested, 0.36% active | AID 2006; in the data active = inhibition above about 50%, passing the limit was not always enough
Target sequence (P63279 whole entry, looked up): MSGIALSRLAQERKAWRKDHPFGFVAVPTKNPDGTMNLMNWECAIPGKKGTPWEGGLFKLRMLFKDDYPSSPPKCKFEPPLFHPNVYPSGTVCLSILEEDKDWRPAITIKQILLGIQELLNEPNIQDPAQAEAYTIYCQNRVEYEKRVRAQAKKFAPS
NTR1 ag: NTR1 (human) agonism | P30989 | NTR1-U2OS beta-arrestin-GFP spot imaging, agonist mode | activation, % at 20 µM | 330,000 tested, 0.17% active | AID 493036;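 active = activation at or above 40% of the spot to cytoplasm intensity ratio, with at least 20 cells analyzed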;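 note: 0% = DMSO without peptide and 100% = 100 nM NTR1 peptide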
Target sequence (P30989 whole entry, looked up): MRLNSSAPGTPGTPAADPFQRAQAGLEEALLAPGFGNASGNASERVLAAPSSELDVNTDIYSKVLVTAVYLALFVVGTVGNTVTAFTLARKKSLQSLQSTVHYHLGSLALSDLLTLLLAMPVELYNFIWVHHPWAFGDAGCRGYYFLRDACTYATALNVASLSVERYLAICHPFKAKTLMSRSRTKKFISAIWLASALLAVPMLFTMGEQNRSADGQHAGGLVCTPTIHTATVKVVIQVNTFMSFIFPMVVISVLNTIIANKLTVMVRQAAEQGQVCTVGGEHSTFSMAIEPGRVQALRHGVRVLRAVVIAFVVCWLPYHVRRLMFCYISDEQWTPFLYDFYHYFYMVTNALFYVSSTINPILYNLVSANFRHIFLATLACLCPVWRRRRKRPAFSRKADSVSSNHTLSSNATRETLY
H9c2 protect: myocardial damage modulation in H9c2 cells. 360,000 tested, 0.63% active. AID 588492. H9c2 cardiomyocytes, H2O2 injury protection, ATPLite, 2 h. protection from H2O2 cell death, % at 20 µM;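 active = compounds giving at least 50% protection of heart cells from peroxide-induced death in the single-dose screen, raw or plate-pattern-corrected value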;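 note: 0% = DMSO wells with peroxide and 100% = DMSO wells without peroxide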
The depositor's hits bear a star; ? = inconclusive; · = not tested or not shown. Shown are actives, neighbours in structure and some others; about 3.9% of the full set was active somewhere.

SMILES	ALR inh	SUMO HTRF inh	NTR1 ag	H9c2 protect
N#CCC(=O)Nc1ccc(C(=O)OCC(=O)NC(=O)Nc2ccc3c(c2)OCCO3)cc1	99.3*	·	-0.2	-0.1
Cc1ccc(C)c(NC(=O)C(CC(=O)O)Cc2ccccc2)c1 (stereo not given)	-1.8	25.7	0.2	-5.1
Cc1cn(S(=O)(=O)c2ccc(Cl)cc2)c(C)n1	1.5	14.1	1.4	2.2
Cc1nnc(N2C(=O)C(O)=C(C(=O)c3ccco3)C2c2ccc(C(C)(C)C)cc2)s1 (stereo not given)	97.1*	7.6	1.9	1.9
COc1ccc(S(=O)(=O)CCC(=O)NC2CCCCC2)cc1	10.4	-2.7	-0.4	2.9
CCOC(=O)c1sc(NC(=O)CCN2CCN(CC)CC2)c(C(=O)OCC)c1C	96.4*	-15.7	-0.4	-14.9
COc1ccc(S(=O)(=O)Nc2ccccc2)cc1	-23.8	·	2.0	8.4
CC1(C)CC(=O)C(=Cc2cn(CCC#N)nc2-c2ccc(F)cc2)C(=O)C1	95.2*	11.6	2.8	-1.6
O=C1O/C(=C/c2ccccc2)c2ccccc21	2.1	-4.2	1.3	-8.0
OCCn1c(-c2ccc(F)cc2)csc1=Nc1ccccc1	95.9*	13.1	3.3	-14.8
CCCCc1ccc(NC(=O)CSc2nc(=O)n(CCN3CCOCC3)c3c2CCC3)cc1	99.0*	·	1.6	-10.2
CCOc1ccc(NC(=O)CCN2C(=S)NC(C)(C)CC2C)cc1 (stereo not given)	-2.6	-11.1	0.4	7.7
Cc1ccc2sc(NC(=O)CN3C(=O)c4ccccc4C3=O)nc2c1C	-0.6	0.3	-1.7	10.8
O=C(CCc1ccc(S(=O)(=O)N2CCOCC2)cc1)N1CCN(Cc2ccc3c(c2)OCO3)CC1	3.1	21.0	-0.6	-13.1
CC1=NN(c2ccccc2)C(=O)/C1=C/c1ccc(-c2ccc(C)c(C(=O)O)c2)o1	41.3	·	3.2	·
O=C(O)c1cc2cccc(S(=O)(=O)N3CCOCC3)c2cc1O	-10.1	51.8*	-2.0	2.4
Cc1nc2ccccc2c(=O)[nH]1	-4.4	7.4	-1.0	68.7*
COc1cccc(NC(=O)CSc2nn3c(=O)c(C)nnc3s2)c1	98.9*	6.9	-0.1	-1.2
O=C(c1ccoc1)N1CCN(c2cc(-c3ccncc3)nc3cc(-c4cccc(Cl)c4)nn23)CC1	·	·	·	71.4*
Nc1ccccc1Nc1ccccc1	?	33.8	0.0	-36.2
COc1cc(N=Cc2c(CO)cnc(C)c2O)cc(OC)c1OC	99.2*	6.9	0.3	5.8
Nc1cc2c(cc1C(=O)c1ccccc1)OCCO2	98.1*	-2.2	-0.5	5.1
Cc1ccc2nc(SCC(=O)c3ccc(Cl)s3)[nH]c2c1	-5.4	-6.9	3.9	-4.7
CCCCc1nnc(NC(=O)c2ccc(S(=O)(=O)N3CCOCC3)cc2)s1	0.0	·	5.0	1.9
O=C1c2ccccc2NC(c2cn[nH]c2-c2ccccc2)N1O (stereo not given)	-1.7	7.4	-0.7	50.4*
SMILES	ALR inh	SUMO HTRF inh	NTR1 ag	H9c2 protect
Cc1ccc(S(=O)(=O)N2CCCCC2)cc1NC(=O)c1ccc2ccccc2n1	-18.4	1.2	-0.1	5.6
Cc1ccc(-n2c(-c3ccco3)n[nH]c2=S)cc1	87.7*	15.3	1.7	3.2
NNC(=O)c1cccc(COc2ccccc2Br)c1	98.4*	-16.2	-2.3	0.9
CCOc1cc(/C=N/NC(=O)CN2CCCCC2)ccc1OCc1ccc(Cl)cc1	-3.9	5.4	9.0	-4.6
Cc1nc(SCC(=O)Nc2ccccc2Cl)oc1C	99.1*	-0.5	-0.5	-7.1
Cc1csc(SCCn2c(N3CCN(c4ccccc4)CC3)nc3c2c(=O)[nH]c(=O)n3C)n1	98.5*	4.4	1.1	25.9
CSCCC1NC(=S)N(Cc2ccccc2)C1=O (stereo not given)	-1.6	-2.5	1.3	5.9
Cc1ccc(OCC(=O)NCc2n[nH]c(=O)c3ccccc23)cc1	-3.0	·	0.6	70.6*
O=[N+]([O-])c1ccc(Cl)c(/C=N/n2c(C3CCCCC3)n[nH]c2=S)c1	98.6*	7.8	14.4	1.6
O=C(CN1CCc2ccccc21)NCc1ccc2c(c1)OCO2	98.8*	-12.7	1.1	-3.1
O=C(CN1CCN(c2ccc(Cl)cc2)CC1)Nc1ccc(F)cc1	10.9	1.8	0.9	-6.4
COc1ccccc1C(CC(=O)Nc1ccc(Cl)cc1)c1ccc(OC(C)C)cc1 (stereo not given)	-11.0	-10.0	1.5	-6.6
O=C1CSC(c2cccnc2)N1Cc1ccc(Cl)cc1 (stereo not given)	·	26.4	0.7	-0.4
Cc1ccc(-c2csc(N=C(N)N)n2)cc1	99.0*	11.8	1.6	-4.9
CC(C)c1ccc(/C=N/NC(=O)c2ccccc2Cl)cc1	-1.7	-24.9	11.2	0.4
CN1CCc2[nH]c3ccc(C(=O)NN)cc3c2C1	97.8*	7.3	-1.2	-1.1
COc1cccc(/C=C2/C(=O)NN(c3ccc(C)c(C)c3)C2=O)c1	98.5*	-1.3	0.5	4.9
O=C(CSc1nc(O)c(Cc2ccccc2)c(=O)[nH]1)Nc1nnc(SCc2ccccc2)s1	29.6	-37.7	2.2	4.3
COc1ccccc1NC(=O)C1=C(C)Nc2nc(CCCO)nn2C1c1cccnc1 (stereo not given)	-0.8	-4.5	0.5	1.3
O=C(CSc1nnc(-c2cccnc2)o1)Nc1ccc(Cl)cc1	-22.7	-0.8	-0.1	-0.3
Cc1ccc(C)c(NC(=O)CSc2c(C)n[nH]c2C)c1	95.9*	7.4	0.6	3.1
CCOc1cc(/C=C2\SC(=S)N(C(C(=O)O)c3ccccc3)C2=O)ccc1O (stereo not given)	99.7*	-2.5	1.3	1.1
COc1cc(C(=O)NNC(=O)NC2CCCCC2)cc(OC)c1OC	24.9	8.6	-1.3	1.5
OCC1CCCN(C(=S)Nc2ccc(Nc3ccccc3)cc2)C1 (stereo not given)	99.6*	2.2	1.5	-4.6
CCCC(=O)NC(=S)Nc1cccc(NC(=O)c2ccc(Cl)cc2Cl)c1	-0.2	-23.5	5.1	-3.6
SMILES	ALR inh	SUMO HTRF inh	NTR1 ag	H9c2 protect
COc1ccc(C2N=C(c3ccccc3)NO2)cc1OC (stereo not given)	-16.1	12.7	-0.4	-6.3
COc1cc2sc(-c3ccc(S(C)(=O)=O)cc3)c(C#CCO)c2cc1OC	-2.6	·	7.7	53.3*
CCn1c(SCCC(=O)O)nnc1-c1cccnc1	-23.4	9.2	-0.8	-8.1
O=C1OC(c2ccc(F)cc2)=C/C1=C\c1ccc([N+](=O)[O-])o1	-9.5	51.5*	-0.4	·
O=C(NCc1cccnc1)Nc1ccc2c(c1)OCO2	-5.3	-10.4	0.6	0.9
O=C(NCc1ccc2c(c1)OCO2)c1cc2c(s1)CSC2	97.0*	11.0	1.9	6.7
CCOC(=O)c1c(CSc2cccs2)n(C)c2cc(Br)c(O)c(CN(C)C)c12	98.7*	-9.9	9.1	10.5
CC(=O)Nc1ccc(S(=O)(=O)N(C)c2ccc(O)cc2)cc1	97.9*	18.4	-0.8	-6.0
CC(C)=C1SC(N2CCN(c3ccc(C)cc3)CC2)=NC1=O	94.0*	-5.2	1.9	-7.9
COCCn1nc2cc(C(=O)NCc3cc(C(F)(F)F)cc(C(F)(F)F)c3)ccc2c1OC	3.9	40.6	6.0	-5.8
CCOC(=O)c1c(-c2ccccc2)csc1NC(=S)NC	-17.0	-13.3	0.9	6.2

Compound activity from PubChem BioAssay.
